From PubChem BioAssay (Tox21) come the findings set out here.

Each structure is given as a SMILES string. Calls of active or inactive are those of the source. The call rests on the fitted dose curve; in most records, active means well fitted curve in the direction sought with a large enough effect in the repeat runs; inconclusive means weak or mixed curves; inactive means flat fitted curve, though single readings scatter.
On the % scale 0 is the no-effect control and ±100 the full control effect.

This test can be described thus: qHTS assay to test for compound auto fluorescence at 590 nm (red) in HEK293 cells (AID 720679). Particulars: red autofluorescence 540/590 nm; series mostly up to 91.3 µM. The source says: National Center for Advancing Translational Sciences [NCATS]
NIH Chemical Genomics Center [NCGC]
U.S. Environmental Protection Agency [EPA]
National Institutes of Environmental Health Sciences [NIEHS]
National Toxicology Program [NTP]
U.S. Food and Drug Administration [FDA]
Compound auto fluorescence often interferes with screening of the compound library against various biological targets and signaling pathways. Some of these compounds may have fluorophoric properties. Such properties may interfere with the assay outputs resulting in false positives and/or negatives. To decrease such complications and ensure the compound activities are relevant in terms of biological response, the Tox21 10K compound library was screened for auto fluorescence.
From the fluorophores used as reporter signals in our screening assays, the auto fluorescence equivalencies of compounds against three fluorophores have been evaluated: Triamterene, Fluorescein and Rose Bengal sodium for blue, green and red fluorescence, respectively. The fluorescence intensities were measured using Excitation/Emission wavelengths at 405/460nm, 485/535nm and 540/590nm for blue, green and red labels, respectively. This assay includes the red fluorescence data.
Tox21 Assay Protocol Summary:
2,000 HEK293 cells in 5 uL of culture medium containing 10% dialyzed FBS per well were dispensed into black wall/clear bottom 1536-well plates using a Multidrop Combi Dispenser (Thermo Scientific). The assay plates were incubated for 4-5 hr at 37C to allow cell attachment to the well bottom, followed by the transfer of 23 nL compound or DMSO vehicle by a pintool work station (Kalypsys, San Diego, CA). After the assay plates were incubated overnight at 37C and 5% CO2, fluorescence intensities in the assay plates were measured by an Envision (PerkinElmer, Shelton, CT) plate reader using three labels for measuring blue, green and red fluorescence at […] 460, 535 and 590nm respectively.
As to `CC(C)Nc1ccccc1`, the outcome was inactive.

On to `C=CCCCC`, for which the compound was classed as inactive. On to `CCO[Si](CC)(OCC)OCC`, for which the compound was classed as inactive.

For `CC(S)C(C)S` (stereo not given), the call was inactive. For the compound `C=C(C)c1cccc(C(C)(C)N=C=O)c1`, the compound was called inactive.

As to `O=C(CCCCC(=O)Nc1c(I)cc(I)c(C(=O)O)c1I)Nc1c(I)cc(I)c(C(=O)O)c1I`, the compound was called inactive.

In the case of `O=S(=O)(O)c1ccc2c(N=Nc3ccc(S(=O)(=O)O)c4ccccc34)c(O)c(S(=O)(=O)O)cc2c1`, the compound was classed as inactive. In the case of `OC[C@@H](O)C(O)[C@@H](O)CO` (stereo not given in full), the compound was classed as inactive. Same read-out and setting: then `O/N=C/C=N/O`, with “inactive”; and `CC(=O)CCc1ccc(OC(C)=O)cc1`, with “inactive”; and `CC(=O)Nc1ccc(OC(=O)c2ccccc2OC(C)=O)cc1`, with “inactive”.

Regarding `CC(=O)O[C@@H]1CC2CCC1(C)C2(C)C` (stereo not given in full), the call was inactive. For `CC(C)=CCC[C@@](C)(O)[C@H]1CC=C(C)CC1`, the compound was called inactive. Regarding `O=NN(CCCl)C(=O)NC1CCCCC1`, the outcome was inactive. `CC1CC(=O)CC(C)(C)C1` (stereo not given): the compound was classed as inactive.

Regarding `COc1nc(N)nc2nc[nH]c12`, the call was inactive. Consider `CCn1cc(C(=O)O)c(=O)c2cnc(N3CCCC3)nc21`, for which the fluorescence, % of fluorescent control is -0.164% [at 18.6 µM] (inactive). With `CC1(C)Cc2cccc(N)c2O1`, the result was inactive. For `CNCCS(=O)(=O)O`, the call was inactive. `OC[C@H]1O[C@@H](O[C@@H]2[C@@H](CO)O[C@](O)(CO)[C@H]2O)[C@H](O)[C@@H](O)[C@H]1O`: the outcome was inactive. The same measure, in the same setting: then `CCCCCCCCCCOC(C)=O`, with “inactive”. As to `CCC(=O)CC`, the compound was classed as inactive.

As to `Cc1ncc([N+](=O)[O-])n1CC(C)O` (stereo not given), the outcome was inactive. Take `Cc1ccc(N)cc1S(=O)(=O)O`: the outcome was inactive. Turning to `CO/N=C(/C(=O)N[C@@H]1C(=O)N2C(C(=O)[O-])=C(C[n+]3ccn4ncccc43)CS[C@H]12)c1nsc(N)n1`, the result was inactive.

`CC(C)OC(=O)OCOP(=O)(CO[C@H](C)Cn1cnc2c(N)ncnc21)OCOC(=O)OC(C)C`: the compound was classed as inactive. Consider `CC/C=C\CCOC(=O)c1ccccc1O`, for which the outcome was inactive. As to `N[C@@H](Cc1ccc(O)cc1)C(=O)O`, the outcome was inactive.

In the case of `CCC(C)C(C)=O` (stereo not given), the result was inactive. Consider `COC(=O)c1cc(Cl)cc(Cl)c1`, for which the call was inactive. Take `NCCOCCN`: the call was inactive. On to `CCNC(=O)NCc1cccc(Cl)c1`, for which the compound was called inactive. Turning to `CC(=O)CCC1=C(C)CCCC1(C)C`, the result was inactive.

On to `CC(C)[C@H]1CC[C@H](C)C[C@@H]1O`, for which the compound was classed as inactive. On to `CCCC(=O)OC/C=C(\C)CCC=C(C)C`, for which the result was inactive.

For the compound `OCC(O)CN1CCN(c2ccccc2)CC1` (stereo not given), the compound was classed as inactive.

Regarding `COc1cc2c(cc1OC)C(=O)C(CC1CCN(Cc3ccccc3)CC1)C2` (stereo not given), the call was inactive. Turning to `CSc1cnccn1`, the compound was classed as inactive. Turning to `C=CCSSCCC`, the compound was classed as inactive. Turning to `c1ccc(B(c2ccccc2)c2ccccc2)cc1`, the call was inactive.
